# According to the supplement of paper PMC11417369:
# Whole data set: some 25,000 sequences, median “ln(normalized median fluorescence intensity)” near 7.1, cut for the highest 2% near 10. What follows is part of a selection rich in the highest values, with near analogues and random picks from the rest.
# Test system: PfSIP2 AP2 domain 1 (GST-tagged)
# Assay: gcPBM binding intensity (ln(normalized median fluorescence intensity)); higher = stronger DNA binding
# Outline: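 The binding buffer was 1× PBS containing 1% milk, 0.2 mg/ml BSA, 0.5% salmon testes DNA and 0.03% Triton X-100. In it, GST-tagged P. falciparum DNA-binding domains expressed in E. coli were applied for 1 h to an Agilent 4 × 180k array of primer-extended double-stranded 36-bp intergenic genomic probes plus negative controls. Binding intensity, read with Alexa488 anti-GST antibody and a 488 nm scan, is the highest Masliner-normalised natural-log median intensity across replicate spots of either probe orientation.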
row,Sequence,gcPBM binding intensity (ln)
1,TTATATTTATATTTATGTACATATTTTGTGTGAAAA [XGTACX_site2367],7.27
2,ATATATTTTAGGAGAGTGCATTTAATATTATTTAAT [GTGCAC_site9444],8.99
3,ATATTTTTATTTAAATCACATCATTTTGTTTATTTG [CACACA_negctrl_site1056],6.95
4,GGTATACATATTAAATGTACATATTTTAACAATAAG [XGTACX_site4868],7.1
5,TAGGTACATAAATTGGTGCAAAGTGTACATATATAT,9.97
6,ATATAATATTAGTGCACACACAAAAATGTACTAAAC [CACACA_site632],10.9
7,TTTTATGTTTATGTGGTGCATGTTTTGAAGAAAATA [GTGCAC_site9616],10.3
8,ACAAGTATTCCTTTTGCACACCTTTCTGCACCTTAT [CACACA_site3873],11.7
9,ATCATATATTATTTATGTACTTATTTATAATAATAT [XGTACX_site8257],7.06
10,TTATCTCTACAAAGTGCACACACGTAAAAACATATA [CACACA_site3957],10.4
11,TTTAAAAAATAATATTGTACTATTCTCCCAATTTCT [XGTACX_site7079],6.57
12,TATAAAAATAAGCACACACACAAATATAGATTTATT [CACACA_site6558],6.98
13,ATTCCTTGGTTGTATAGTACTTTGGTTAAACATAAA [XGTACX_site6967],7.4
14,GCAATTTTTTTTAAGAGTACTAATATATTATAGTGG [XGTACX_site7316],7.11
15,ACATATTTTATTTTTTGTACACATATATTATTTTTT [XGTACX_site6528],7.28
16,TAAAATAAATTGTGCACACATATTTATAAATATGAA [CACACA_site2331],9.66
17,TAAAATTTTATAAAGGAACACACATTTTTTTTTTTT [CACACA_site8740],6.87
18,AAATAGTTGTTATGGGTGCAAACCACATATATATAA [GTGCAC_site9428],11
19,TAAAAGAAATAAGGTGCACACATATACATATATATA [CACACA_site8037],11.8
20,TACATATATATTTGTTCACACACACCCAAAAAAAAA [CACACA_site8788],7.01
21,TTATATAAAGAATGTACACACAGAAATGCACCCACA [CACACA_site2282],12.2
22,TTATTTTTATATTTCACACACATATACTTTTACATA [CACACA_site4097],7.28
23,ATATATATAATAAACACACACATATACATAGATGTA [CACACA_site5841],7.49
24,CCTATATAATATATTTGTACTTAATAATTAAAGTGT [XGTACX_site5151],7.16

row,Sequence,gcPBM binding intensity (ln)
1,ATAAAAAGGAGACACACACACACACGCATATTTATA [CACACA_site6551],7.08
2,AATATCATTATATAAGTGCATTTTTTAAAAGATAAA [GTGCAC_site9479],9.12
3,TTATAGCCTGTGAAGAGTACATTTTTATTTTTTATT [XGTACX_site4105],6.85
4,TTTTCATTTGTGACAGTGCAAAATGTTATATTAAAA [GTGCAC_site9647],8.57
5,ATCTATCATATTTATGCACACAAAAATAATTAATTC [CACACA_site8837],7.35
6,ATGAGTGCACAAATATATATATATATATATATATAT [CACACA_negctrl_site404],11.6
7,AACAAGTTGCATGGTGCACACATGTATATATATCTA [CACACA_site2548],11.6
8,CAGGGCAGGGGGAAGGGTACACATAAAAGAAAATAA [XGTACX_site172],8.34
9,AAATAAATAAATAGAGTGCATATATATATATATTTT,8.61
10,TTTGAAAAGTATGAGGTGCAAAAAATGTAATGAAAT,10.2
11,AATATAAATATAAATATAAATATATATATATATATA [TGCATGCA_negctrl_site603],9.38
12,TTATCATTTGCCATTGTGCACTTATATGCTCACATT,10.2
13,AATTTCTTTTTCGATATACACACTGTATGTGTCTAA [CACACA_site3975],6.94
14,TTTTTTTTTAATAAAATTATAATAAATATGAAATTA [XGTACX_negctrl_site369],6.67
15,CATATTCCCCCCCACACACACACACGCATACATACC [CACACA_site7148],10.1
16,ACCTATATAAGTTATACACACAAATATAGATATATA [CACACA_site7356],7.06
17,AAATATAAACTCAGCACACAAACATATATATGTCAT [CACACA_site4004],6.91
18,GCATGTATAATGGTAGTGCATATAATAATATAATAA [GTGCAC_site9548],9.06
19,AGGATATAAAGTTGTGCATGTCAAGTGCACCGTATT [TGCATGCA_site451],12.2
20,GAAAGAAGCATAAATGTACACACATATTTATATATT [CACACA_site8368],7.04
21,TCTTTTTTAAATAAAAGTACAAAAAAAAATAAAAAA [XGTACX_site2670],6.93
22,TATAAACGCACCTACACACACAACGTAAATGCATTG [CACACA_site7120],10.6
23,GTGTGAAACATAAACACACACAAAAAGAAAAAATAG [CACACA_site1227],6.91
24,AAAATTAGATTATGCACACACACTTAAAAATAATAA [CACACA_site1975],8.5

row,Sequence,gcPBM binding intensity (ln)
1,AAAAAAAAAAAAGAAACACACATATATATATATATA [CACACA_site140],8.95
2,AAAGGTTCACATTATATAGTTATGTAATATATATGT [CACACA_negctrl_site542],6.84
3,TACATATTTTGTATATATTATTTATTTTATTAGTTT [XGTACX_negctrl_site85],6.74
4,ATATCAAATTCTGAAACACACAAAATTACACCTCTA [CACACA_site169],7.06
5,ATAGTAATGCATAAATATATATTATATATATATATA [XGTACX_negctrl_site576],9.1
6,TTCGTATATTATTAATGTACATTATAAAATCAATAT [XGTACX_site5751],7.08
7,ATATTTTATATATTTGTGCACAATATTATAATATAT,8.63
8,GAAATAATTTCATATACACACATATACATACATACA [CACACA_site1358],7.5
9,TTCTATTTGTAAAATTGTACAAAATAAATAACAAAA [XGTACX_site1007],7.04
10,TATATTTATATATTAGTGCACTTTTTGTTAATTTTT,10.7
11,TTTTATTATATGGAGGTGCATATATAATAATATAAT [GTGCAC_site9477],11
12,CATATATGGTTATATACATGCACCATTATATTATTA [TGCATGCA_site520],10.3
13,CAATTAAACAATTAAACATGCAAAATGATATAATAA [TGCATGCA_site240],6.79
14,TATATATAATATAGTGCATGTAAAAAATAAACCATG [TGCATGCA_site932],9.18
15,ATATATTTATAATAGGTGCATATGTTTTATTTTTCC [GTGCAC_site9849],10.2
16,ATTTTTATGTTGAAAAGTACTTGAATCCCATGTAAC [XGTACX_site4453],7.09
17,ATTTATTTTATATGTTGTACAAACATTTTAAAACAT [XGTACX_site6919],6.95
18,TTGCAATAATGTTGCACACTAAATAGTCATATATAA [CACACA_site263],7.31
19,ATTTTTTTTTTTTTTTTGGGGGGGTATACTTTTAAA [CACACA_negctrl_site1020],10.7
20,ATTTTATGAAATGTTGCACACAAAAAACAACATGTT [CACACA_site8408],7.66
21,TTTTAAAAAAATAAAAAATAATAAAAAAAATAAAAA [CACACA_negctrl_site1693],6.76
22,ATAATGAAGACTTTTTTACACACTTCATATATTATA [CACACA_site8630],6.96
23,TTTTGTTTATTATGATTCAAAATGATTTTATCTTTG [TGCATGCA_negctrl_site425],6.71
24,CTATTTTATATGTGCACACATATACACCCACAAATA [CACACA_site1131],9.31

row,Sequence,gcPBM binding intensity (ln)
1,ATATTTATTTGTTAGTGTACATACATATATATATAT [XGTACX_site1347],9.24
2,AACATACGACAATACGCACACATATAAGTACATATT [CACACA_site8584],7.13
3,TATAAATATACAAACACACATACAAACATATATATA [CACACA_site1120],7.27
4,AATATTCATATGCAGGTGCATTAATTTTTATTAATT,10.4
5,AAAATTAAAAATAACACACACATATATATATTTATA [CACACA_site2776],6.9
6,ATTATTAAAATGATATGTACGCACATAATATACATA [XGTACX_site3236],7.06
7,TATGGTATATACAACACACACACATATGTATATATA [CACACA_site927],7.14
8,AAAAGTAACAAAGCTACACACATTTAAATAAACATA [CACACA_site1421],6.94
9,AAAAATAAAGGGTGTGCACACAAAAATATATATATA [CACACA_site1727],9.1
10,AGTTTTATATAAGCTTGTACTTAATATTATTAAGTA [XGTACX_site5919],6.99
11,AAATTAAAGGCATAAAAGAAAATATTTAATAAAAAA [CACACA_negctrl_site1689],6.57
12,TAAGTATATTTCTGCACACAAAAAAAAAAACCAAAA [CACACA_site4056],7.18
13,TAAAATAATATTTATGTGCACATATAATTATTAATT,8.71
14,ACTCTATACATCTAATGTACATGGAAAAAAAAATTC [XGTACX_site733],7.28
15,TTACGAATTACATATTGTACATATGCACAATTTTAA [XGTACX_site6802],7.4
16,TATGAAGTGCACAATACACACTAATTCTATATAAAT [CACACA_site7269],11.2
17,AATAAATTGAAACACACACACACATATATATATATA [CACACA_site848],9.2
18,TTTTATAAACAGAGGGGTACGGGAAAAAAAAAAAAA [XGTACX_site1480],7.11
19,TAATATAAAGGAAAAGAAAAGAAAAGAATATACAAT [CACACA_negctrl_site1369],6.69
20,AAAAAAAGAAATTAGGTGCATAGCATTAACCGATAA [GTGCAC_site9582],10.1
21,ACAAAGTAAAATAATGCATGTAGGTATACATAATTA [TGCATGCA_site607],6.64
22,TAGAAAAACATTACGTGTACCAAACATCCTAGCAAC [XGTACX_site4888],7.19
23,AATATTTTTTTTTAAACATGCATATTTGCATTACCC [TGCATGCA_site437],6.99
24,TTTGGAATATTAATTGTGCACTTAAAAAGTTAATTA,10
